Measurements reported in PubChem BioAssay (EPA / NIEHS).
Calls of active or inactive are those of the source. How the source made its calls: active means hit-call score of the fitted dose curve at least 0.9, where 1 is the maximum; inactive means score below 0.9.

Legend:
[1] = read-out: TIMP metallopeptidase inhibitor 1 (TIMP1), TIMP1 (gene 7076); experiment: BSK_hDFCGF_TIMP1: BioMAP Diversity Plus: hDFCGF Assay for TIMP metallopeptidase inhibitor 1 (TIMP1) Biomarker Activity (AID 2283062); conditions: primary human foreskin fibroblasts; actives raise or lower the signal
Method in brief: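 Human skin fibroblasts (primary), hDFCGF system; compound exposure 24 h; TIMP-1 by ELISA; bidirectional fit vs DMSO negative control; overt cytotoxicity by SRB in parallel wells.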

[2] = read-out: Monokine induced gamma interferon (MIG), CXCL9 (gene 4283); experiment: BSK_hDFCGF_MIG: BioMAP Diversity Plus: hDFCGF Assay for Monokine induced gamma interferon (MIG) Biomarker Activity (AID 2283063); conditions: primary human foreskin fibroblasts; actives raise or lower the signal
Method in brief: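 Chemicals were added to primary human foreskin fibroblast cultures, which were sampled 24 h later. MIG levels were then quantified by ELISA and responses fitted in both directions relative to DMSO.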

[3] = read-out: Matrix Metallopeptidase 1 (MMP1), MMP1 (gene 4312); experiment: BSK_hDFCGF_MMP1: BioMAP Diversity Plus: hDFCGF Assay for Matrix Metallopeptidase 1 (MMP1) Biomarker Activity (AID 2283064); conditions: primary human foreskin fibroblasts; actives raise or lower the signal
Method in brief: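 Human foreskin fibroblasts exposed to chemical for 24 h; MMP1 detected by ELISA, with DMSO as baseline for bidirectional fitting.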

[4] = read-out: Vascular cell adhesion molecule 1 (VCAM1), VCAM1 (gene 7412); experiment: BSK_hDFCGF_VCAM1: BioMAP Diversity Plus: hDFCGF Assay for Vascular cell adhesion molecule 1 (VCAM1) Biomarker Activity (AID 2283065); conditions: primary human foreskin fibroblasts; actives raise or lower the signal
Method in brief: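 Human foreskin fibroblast primary cells, chemical exposure 24 h; VCAM-1 by ELISA; bidirectional fit, DMSO = negative control/baseline.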

[5] = read-out: Plasminogen activator inhibitor-1 (PAI1), SERPINE1 (gene 5054); experiment: BSK_hDFCGF_PAI1: BioMAP Diversity Plus: hDFCGF Assay for Plasminogen activator inhibitor-1 (PAI1) Biomarker Activity (AID 2283066); conditions: primary human foreskin fibroblasts; actives raise or lower the signal
Method in brief: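 Fibroblasts from human foreskin were treated with test chemical. After 24 h, PAI-1 was measured by ELISA. Activity was fitted in both directions relative to DMSO.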

[6] = read-out: Intercellular Adhesion Molecule 1 (ICAM1), ICAM1 (gene 3383); experiment: BSK_KF3CT_ICAM1: BioMAP Diversity Plus: KF3CT Assay for Intercellular Adhesion Molecule 1 (ICAM1) Biomarker Activity (AID 2283067); conditions: primary human keratinocytes with fibroblasts; actives raise or lower the signal
Method in brief: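 ICAM-1 levels are measured by ELISA 24 h after dosing a primary human co-culture of keratinocytes and foreskin fibroblasts. Activity in either direction is fitted relative to DMSO vehicle.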

[7] = read-out: Interferon-gamma inducible Protein 10 (IP10), CXCL10 (gene 3627); experiment: BSK_KF3CT_IP10: BioMAP Diversity Plus: KF3CT Assay for Interferon-gamma inducible Protein 10 (IP10) Biomarker Activity (AID 2283068); conditions: primary human keratinocytes with fibroblasts; actives raise or lower the signal
Method in brief: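 In a primary skin co-culture of keratinocytes and fibroblasts, IP-10 is quantified by ELISA at 24 h after dosing. SRB staining of parallel wells monitors overt toxicity. Curves are fitted both directions against DMSO.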

[8] = BSK_KF3CT_SRB: Viability Assessment in the BioMAP Diversity Plus: KF3CT Assay (AID 2283069); conditions: primary human keratinocytes with fibroblasts;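 further: read 24 h after compound addition; fitted for both signal gain and loss against DMSO baseline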
Method in brief: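 Overt cytotoxicity is assessed as total protein by sulforhodamine B staining in parallel human skin co-cultures at 24 h after dosing. DMSO serves as negative control and baseline.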

[9] = read-out: Interleukin-1 alpha (IL1a), IL1A (gene 3552); experiment: BSK_KF3CT_IL1a: BioMAP Diversity Plus: KF3CT Assay for Interleukin-1 alpha (IL1a) Biomarker Activity (AID 2283070); conditions: primary human keratinocytes with fibroblasts; actives raise or lower the signal
Method in brief: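 Readout is IL-1a level by ELISA, compared bidirectionally with DMSO as baseline. Cells: human keratinocytes co-cultured with foreskin fibroblasts, harvested 24 h post-dose.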

[10] = read-out: TIMP metallopeptidase inhibitor 2 (TIMP2), TIMP2 (gene 7077); experiment: BSK_KF3CT_TIMP2: BioMAP Diversity Plus: KF3CT Assay for TIMP metallopeptidase inhibitor 2 (TIMP2) Biomarker Activity (AID 2283071); conditions: primary human keratinocytes with fibroblasts; actives raise or lower the signal
Method in brief: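 Chemicals were dosed onto human skin primary co-cultures of keratinocytes and foreskin fibroblasts, and TIMP-2 was measured by ELISA after 24 hours. Activity in either direction was fitted relative to DMSO.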

[11] = read-out: Transforming growth factor beta 1 (TGFb1), TGFB1 (gene 7040); experiment: BSK_KF3CT_TGFb1: BioMAP Diversity Plus: KF3CT Assay for Transforming growth factor beta 1 (TGFb1) Biomarker Activity (AID 2283072); conditions: primary human keratinocytes with fibroblasts; actives raise or lower the signal
Method in brief: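 KF3CT co-culture (keratinocytes + fibroblasts), 24 h exposure → TGF-b1 ELISA → bidirectional fit, DMSO = baseline. Parallel SRB total-protein staining (0.1% SRB, 10% TCA fixation, 560 nm) for cytotoxicity.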

[12] = read-out: C-C motif chemokine 2 (Homo sapiens) (UniProt P13500); experiment: BSK_KF3CT_MCP1: BioMAP Diversity Plus: KF3CT Assay for Monocyte Chemoattractant Protein 1 (MCP1/CCL2) Biomarker Activity (AID 2283073); conditions: primary human keratinocytes with fibroblasts; actives raise or lower the signal
Method in brief: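 ELISA readout of MCP-1 after 24 h chemical dosing of a human skin primary co-culture of keratinocytes and foreskin fibroblasts. Activity was fitted in both directions against DMSO.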

[13] = read-out: Matrix Metallopeptidase 9 (MMP9), MMP9 (gene 4318); experiment: BSK_KF3CT_MMP9: BioMAP Diversity Plus: KF3CT Assay for Matrix Metallopeptidase 9 (MMP9) Biomarker Activity (AID 2283074); conditions: primary human keratinocytes with fibroblasts; actives raise or lower the signal;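 on AC50: MMP9 protein level quantified by ELISA in the co-culture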
Method in brief: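 Values come from bidirectional fitting relative to DMSO of MMP-9 levels, which were measured by ELISA. Measurements were taken 24 h after chemical dosing of a keratinocyte and foreskin fibroblast co-culture.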

[14] = read-out: urokinase plasminogen activator (uPA), PLAU (gene 5328); experiment: BSK_KF3CT_uPA: BioMAP Diversity Plus: KF3CT Assay for urokinase plasminogen activator (uPA) Biomarker Activity (AID 2283075); conditions: primary human keratinocytes with fibroblasts; actives raise or lower the signal
Method in brief: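 Values derive from bidirectional fitting against DMSO controls. Keratinocyte/foreskin fibroblast co-cultures received chemical; 24 h later uPA was detected by ELISA, with SRB total-protein staining in parallel wells for overt cytotoxicity.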

[15] = read-out: CD40, CD40 (gene 958); experiment: BSK_LPS_CD40: BioMAP Diversity Plus: LPS Assay for CD40 Biomarker Activity (AID 2283076); conditions: primary human HUVEC with PBMC; actives raise or lower the signal
Method in brief: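 Cells were dosed, incubated 24 h, then assayed for CD40 by ELISA. Gain or loss of signal was analysed relative to DMSO controls. The culture paired human umbilical vein endothelium with peripheral blood mononuclear cells.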

[16] = read-out: E-selectin (Homo sapiens) (UniProt P16581); experiment: BSK_LPS_Eselectin: BioMAP Diversity Plus: LPS Assay for Eselectin Biomarker Activity (AID 2283077); conditions: primary human HUVEC with PBMC; actives raise or lower the signal
Method in brief: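 Primary human vascular co-culture (endothelium plus PBMC) was dosed with chemical, then E-selectin quantified by ELISA at 24 h. Endpoint values derive from bidirectional curve fitting relative to DMSO.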

[17] = read-out: Interleukin-8 (IL8), CXCL8 (gene 3576); experiment: BSK_LPS_IL8: BioMAP Diversity Plus: LPS Assay for Interleukin-8 (IL8) Biomarker Activity (AID 2283078); conditions: primary human HUVEC with PBMC; actives raise or lower the signal
Method in brief: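 Readout is IL-8 by ELISA, taken 24 h after compounds were added to LPS-stimulated endothelial/PBMC co-cultures. Both increases and decreases relative to DMSO control were scored through bidirectional fitting.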

[18] = BSK_LPS_SRB: Viability Assessment in the BioMAP Diversity Plus: LPS Assay (AID 2283079); conditions: primary human HUVEC with PBMC;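 further: total protein by sulforhodamine B absorbance as a cytotoxicity measure; measured one day after compound addition; fitted in both directions against DMSO so loss or gain of signal counts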
Method in brief: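 Readout is SRB absorbance at 560 nm (0.1% stain, TCA-fixed parallel cultures) as a total-protein cytotoxicity measure. Cells: primary human umbilical vein endothelium plus peripheral blood mononuclear cells, 24 h after chemical exposure; DMSO served as baseline.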

[19] = read-out: Interleukin-1 alpha (IL1a), IL1A (gene 3552); experiment: BSK_LPS_IL1a: BioMAP Diversity Plus: LPS Assay for Interleukin-1 alpha (IL1a) Biomarker Activity (AID 2283080); conditions: primary human HUVEC with PBMC; actives raise or lower the signal
Method in brief: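 ELISA read-out of IL-1 alpha from a human primary vascular co-culture (endothelium plus PBMC) under LPS, sampled 24 hours post-dosing. Activity was fitted in both directions relative to DMSO controls.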

[20] = read-out: Monocyte Chemoattractant Protein-1 (MCP1), CCL2 (gene 6347); experiment: BSK_LPS_MCP1: BioMAP Diversity Plus: LPS Assay for Monocyte Chemoattractant Protein-1 (MCP1) Biomarker Activity (AID 2283081); conditions: primary human HUVEC with PBMC; actives raise or lower the signal
Method in brief: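 Human endothelial–PBMC co-cultures were dosed with chemical, then LPS-driven MCP-1 levels were quantified by ELISA at 24 h. Activity in either direction was fitted versus DMSO negative control.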

Measured: AC50

E-selectin (Homo sapiens), sequence (P16581 whole entry, looked up): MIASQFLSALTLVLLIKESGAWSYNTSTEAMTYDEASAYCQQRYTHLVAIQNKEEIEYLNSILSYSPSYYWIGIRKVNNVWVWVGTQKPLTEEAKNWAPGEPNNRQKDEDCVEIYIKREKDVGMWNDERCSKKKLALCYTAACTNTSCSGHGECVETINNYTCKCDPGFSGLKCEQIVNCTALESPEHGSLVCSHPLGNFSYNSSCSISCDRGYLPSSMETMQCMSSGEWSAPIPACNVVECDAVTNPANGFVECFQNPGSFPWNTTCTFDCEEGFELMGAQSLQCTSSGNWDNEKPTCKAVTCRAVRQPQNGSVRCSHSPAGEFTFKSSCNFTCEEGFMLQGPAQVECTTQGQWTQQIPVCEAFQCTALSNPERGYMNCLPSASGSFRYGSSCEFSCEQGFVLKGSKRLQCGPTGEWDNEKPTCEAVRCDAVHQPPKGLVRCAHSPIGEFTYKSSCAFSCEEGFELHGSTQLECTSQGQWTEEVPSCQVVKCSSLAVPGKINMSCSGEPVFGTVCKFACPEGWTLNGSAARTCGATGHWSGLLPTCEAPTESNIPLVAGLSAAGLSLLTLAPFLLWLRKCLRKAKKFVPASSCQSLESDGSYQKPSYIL

CCCCCCCCCCCCCCCCCC(=O)OCC(CC)CCCC (configuration not stated)
inactive: all assays above

CCc1c(C)cc(N)c(CC)c1N
active: [9] 1.94 µM
not listed: [17]
inactive: all other assays above

C#C[C@]1(O)CC[C@H]2[C@@H]3CCC4=Cc5oncc5C[C@]4(C)[C@H]3CC[C@@]21C
active: [10] 3.28 µM | [13] 3.97 µM | [18] 6.65 µM
not listed: [4] | [17]
inactive: all other assays above
